# HTR5A ag ctr – HTR5A agonists in luminescence cell assay, primary screen, counter-screen for OPRM1-OPRD1 heterodimer agonist project, full-deck HTS. 5-hydroxytryptamine receptor 5A (Homo sapiens), P47898. cell-based. activation, % at 9.3 µM. hit rate 0.61% among 340,000. AID 504692, 2011; in the data active = activation mostly above about 9.5%, no sharp cut-off; inactive = mostly below about 7.6%
# Target sequence (P47898 whole entry, looked up): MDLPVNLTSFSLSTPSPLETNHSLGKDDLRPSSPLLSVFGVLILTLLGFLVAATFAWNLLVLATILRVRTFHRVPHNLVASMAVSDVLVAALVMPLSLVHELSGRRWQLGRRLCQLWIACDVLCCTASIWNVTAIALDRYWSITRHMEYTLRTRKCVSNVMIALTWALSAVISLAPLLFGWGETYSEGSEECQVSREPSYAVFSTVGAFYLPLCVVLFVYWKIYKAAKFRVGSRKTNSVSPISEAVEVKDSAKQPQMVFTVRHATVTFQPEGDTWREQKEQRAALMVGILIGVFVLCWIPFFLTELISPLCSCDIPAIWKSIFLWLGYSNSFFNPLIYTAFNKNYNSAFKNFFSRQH
# HTR5A inv ag – HTR5A inverse agonists in luminescence cell assay, primary screen, counter-screen for OPRM1-OPRD1 heterodimer inverse agonist project, full-deck HTS | 5-hydroxytryptamine receptor 5A (Homo sapiens), P47898 | HTR5A cell line, inverse agonism | inhibition, % at 9.3 µM | hit rate 0.083% among 340,000; in the data active = inhibition mostly above about 23%, no sharp cut-off; inactive = mostly below about 18%
# OPRM1-OPRD1 inv – inverse agonists of MOR-DOR heterodimerization, primary screen, cell-based, luminescence; Mu-type opioid receptor (Homo sapiens) + Delta-type opioid receptor (Homo sapiens), …; cell-based MOR-DOR heterodimer luminescence, inverse agonism; inhibition, % at 9.3 µM; hit rate 0.21% among 340,000; in the data active = inhibition above about 22%, passing the limit was not always enough
# OPRM1-OPRD1 ag – agonists of OPRM1-OPRD1 heterodimerization, primary screen, cell-based, luminescence. cells. hit rate 0.3% among 340,000. activation, % at 9.3 µM. AID 504326, 2011. Mu-type opioid receptor (Homo sapiens) + Delta-type opioid receptor (Homo sapiens), …
# MOR-DOR ag conf – agonists of MOR-DOR heterodimerization, confirmation, cell-based, luminescence. activation, % at 9.3 µM. hit rate 45% among 830. cells, luminescence complementation. shares compounds with OPRM1-OPRD1 ag. AID 504904, 2011
# HTR5A ag ctr2 – HTR5A agonists in cells, counter-screen for OPRM1-OPRD1 heterodimer agonist project, cell-based, luminescence; shares compounds with OPRM1-OPRD1 ag; HTR5A agonist counterscreen; activation, % at 9.3 µM; hit rate 8% among 830; AID 504905, 2011; in the data active = activation above about 17%
# Hits are given with their value; n = inactive; x = not tested or not shown. Shown are actives, neighbours in structure and some others; about 1.1% of the full set was active somewhere. Rule as the data show it, unless noted: active = activation above about 18%; inactive = the rest.
SMILES,HTR5A ag ctr,HTR5A inv ag,OPRM1-OPRD1 inv,OPRM1-OPRD1 ag,MOR-DOR ag conf,HTR5A ag ctr2
O=C(c1cc(C2CC2)nn1-c1ccccc1)N1CCN(S(=O)(=O)c2c(F)cccc2F)CC1,n,n,n,n,x,x
CC1=CC(=O)C(C(C)C)=C/C1=N/OS(=O)(=O)c1ccccc1,30,n,n,205,83,29
COc1cc2nc(Nc3cccc(F)c3)nc(N)c2cc1OC,n,n,n,27,n,n
COc1ccc2sc(N(CCCN(C)C)C(=O)c3ccc(S(=O)(=O)N4CCc5ccccc5C4)cc3)nc2c1,13.7,n,n,22.6,x,x
O=C1CSC(c2cccc([N+](=O)[O-])c2)N1CCc1ccccc1 (stereo not given),n,n,n,n,x,x
COC(=O)C1=C(C)N(Cc2ccccc2)C(=NCc2cccc(C(F)(F)F)c2)N[C@H]1c1cccc(F)c1,n,n,n,23,n,21
CCCCCCC[C@@H](C/C=C/CCC(=O)N(C)C/C(=C/Cl)C/C(=C\C(=O)N1C[C@H](O)CC1=O)OC)OC,n,n,n,n,x,x
Cc1ccc(S(=O)(=O)NN=C2CCC(C(C)(C)C)CC2)cc1[N+](=O)[O-] (stereo not given),n,n,n,n,x,x
COCCN(C(=O)C1CC(=O)N(Cc2ccccc2)C1)c1nc(-c2ccc([N+](=O)[O-])cc2)cs1 (stereo not given),n,n,n,127.5,154.0,n
Cc1ccc(CSCC(=O)N(C)CC(=O)Nc2c(Cl)cccc2Cl)cc1,n,n,n,n,x,x
Cn1cccc1C(C#N)(CC#N)c1cccc(F)c1C#N (stereo not given),n,n,n,n,x,x
Cc1ccc(-c2nnc(SCC(=O)N/N=C/c3ccc(C)s3)n2-c2ccc(C)cc2)cc1,n,n,n,18,n,n
Cn1nc(C(=O)NNC(=O)C(CCC(N)=O)NS(=O)(=O)c2ccc(Cl)cc2)c2ccccc2c1=O (stereo not given),n,n,n,n,x,x
C=CCNC(=O)CC(=O)N/N=C/c1cccs1,n,n,n,n,x,x
Cc1cccc(C)c1NC(=S)N1CCCN(Cc2ccc(F)cc2)C1,n,n,n,n,x,x
Cc1ccc2nc(N(CCCN(C)C)C(=O)c3ccc(S(=O)(=O)N4CCc5ccccc5C4)cc3)sc2c1,n,n,n,130,44,n
COC(=O)C1=C(C)N(Cc2ccccc2)C(=NCc2cccc(C(F)(F)F)c2)N[C@H]1c1cccc(C(F)(F)F)c1,n,n,n,45,n,n
Cc1ccc(C)c(OCC(O)CN2CCC(Cc3ccccc3)CC2)c1 (stereo not given),n,n,n,n,x,x
CCCCNc1nc2c(S(=O)(=O)c3ccccc3)nnn2c2ccccc12,n,n,n,n,x,x
Cc1c(NC(=S)/C=C2\N(C)c3ccccc3C2(C)C)c(=O)n(-c2ccccc2)n1C,n,n,n,n,x,x
CC(C)CN(C(=O)C1=NN(c2ccccc2)C(=O)CC1)c1c(N)n(Cc2ccccc2)c(=O)[nH]c1=O,n,n,n,n,x,x
CC(C)=CCN1CCN(CCC2=C(C)CCCC2(C)C)CC1CCO (stereo not given),n,n,n,24,n,n
CCOc1ccc(NC(=S)N2CCCN(Cc3cccc(Cl)c3)C2)cc1,n,n,n,n,x,x
Cc1ccccc1N(C(=O)CNC(=O)c1ccco1)C(C(=O)NC1CCCC1)c1ccncc1 (stereo not given),n,n,n,n,x,x
Cc1cc(C(=O)NNc2ccccc2F)no1,n,n,n,n,x,x
SMILES,HTR5A ag ctr,HTR5A inv ag,OPRM1-OPRD1 inv,OPRM1-OPRD1 ag,MOR-DOR ag conf,HTR5A ag ctr2
COc1ccc(N(CC(=O)NCc2ccc3c(c2)OCO3)C(=O)c2csnn2)cc1,n,n,n,n,x,x
O=C(Nc1ccccc1N1CCCCC1)c1ccc(-c2cccc(Cl)c2)o1,n,n,n,n,x,x
Clc1ccc(C2Nc3cccc4cccc(c34)N2)cc1,14.6,n,n,n,x,x
O=C(COC(=O)c1cccnc1)Nc1ccccc1,n,n,n,n,x,x
Cc1cc(C(=O)NCC(c2ccco2)N(C)C)ccc1[N+](=O)[O-] (stereo not given),n,n,n,34,26,n
C#CC(=O)N(c1cc(OC)ccc1OC)C(C(=O)NC1CCCC1)c1cccs1 (stereo not given),n,n,n,37,n,20
COC(=O)c1cccc(NC(=O)c2ccco2)c1,n,n,n,n,x,x
COC(=O)c1c(-n2cnnn2)sc(C)c1C,12,n,n,n,x,x
O=C(NC(O)C(=O)c1ccc(F)cc1)c1ccc(F)cc1 (stereo not given),n,n,n,n,x,x
O=C(NCC1CCN(Cc2ccccc2F)CC1)Nc1ccccc1F,n,n,n,n,x,x
CN(C)C(CNC(=O)c1ccc(Br)cc1)c1ccco1 (stereo not given),n,n,n,43,37,n
CCOC(=O)C1(CCc2ccccc2)CCN(Cc2ccc(OC)cc2)CC1,n,n,n,129,n,n
OC(c1cc(C(F)(F)F)nc2c(Cl)cc(Cl)cc12)C1CCCCN1 (stereo not given),11.6,n,n,31.3,n,n
COc1ccc(-n2c(N)c(C(=O)NCC3CCCO3)sc2=S)cc1 (stereo not given),n,n,n,n,x,x
CCOCCc1nnc(NC(=O)c2cc(OC)c(OC)cc2[N+](=O)[O-])s1,n,n,n,n,x,x
Cc1cccc(C)c1N(CC(=O)NCc1ccc(F)cc1)C(=O)c1csnn1,n,n,n,n,x,x
COc1ccc(C[C@H]2CN3C(=NC[C@@H]3Cc3ccccc3)N2CCNC(=O)c2ccc(C)c(Br)c2)cc1,n,n,n,22,n,n
Oc1ccc(Oc2ccc3c(C(F)(F)F)cc(C(F)(F)F)nc3n2)cc1,n,n,n,19.8,82.2,n
COC(=O)[C@]1(C)N[C@H](CN(C)C(=O)Nc2ccc(OC)cc2)[C@@H]2C(=O)N(Cc3ccccc3)C(=O)[C@@H]21,n,n,n,n,x,x
CN(C)S(=O)(=O)c1ccc(-c2csc(N/N=C/c3ccc(O)cc3)n2)cc1,n,n,n,38,157,n
COc1ccc(/C=C/C(=O)N(C)c2ccccc2C(=O)O)cc1,n,n,n,n,x,x
C#CC(=O)N(c1ccc(OC)cc1OC)C(C(=O)NC1CCCC1)c1cccs1 (stereo not given),43.3,n,n,52.1,x,x
O=C(CCNC(=O)c1ccc(Br)cc1)NC1CCCc2ccccc21 (stereo not given),n,n,n,n,x,x
COC(=O)C(Cc1cccc(C)n1)(c1ccccc1)c1ccccc1,n,n,n,113,153,n
COc1cc2c(cc1NC(=O)C(C)Sc1ccc(NC(C)=O)cc1)oc1ccccc12 (stereo not given),n,n,n,20,n,n
